In PubChem BioAssay AID1159580 (chemical genetic matrix, 2015):
“And” between values parts separate entries of the source, which are not always exact repeats. Equal values may be shown once. In all, about 5,500 compounds went through this assay and about 2,000 (36%) were called active. About 18% were inconclusive and are not listed. Rule as the data show it: active = normalized growth mostly below about 0.91 (no sharp cut-off); inconclusive = no clear call, values can overlap the other calls; inactive = mostly above about 0.92. The list shows a part of the results.

Assay: chemical genetic growth profiling, strain panel (AID 1159580);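 also: tested at 20 µM; growth read once vehicle control cultures reached saturation at 30 °C; 1 = growth at the plate median or of vehicle wells; lower values mean less growth of the strain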
Details: S. cerevisiae deletion strains, growth OD

Measured: normalized growth

O=C(O)c1cc2ccccc2[nH]1
inactive: locus YAL013W, strain DEP1, active compounds read low 1.01 | locus YAL021C, strain ccr4, active compounds read low 0.969 | locus YAL026C, strain drs2, active compounds read low 0.99 | locus YAL030W, strain snc1, active compounds read low 1 | locus YBL061C, strain skt5, active compounds read low 0.996 | locus YBR009C, strain hhf1, active compounds read low 0.996 | locus YBR021W, strain FUR4, active compounds read low 0.98 | locus YBR023C, strain chs3, active compounds read low 0.994 | locus YBR171W, strain sec66, active compounds read low 0.982 | locus YBR229C, strain ROT2, active compounds read low 1 | locus YBR231C, strain swc5, active compounds read low 0.994 | locus YBR279W, strain paf1, active compounds read low 0.991 | locus YCL011C, strain gbp2, active compounds read low 0.98 | locus YCL016C, strain dcc1, active compounds read low 0.998 | locus YCL029C, strain bik1, active compounds read low 1.01 | locus YCL061C, strain MRC1, active compounds read low 0.973 | locus YCL069W, strain vba3, active compounds read low 0.984 | locus YCR088W, strain abp1, active compounds read low 0.98 | locus YDL005C, strain med2, active compounds read low 0.982 | locus YDL035C, strain GPR1, active compounds read low 1.01 | locus YDL040C, strain nat1, active compounds read low 0.995 | locus YDL074C, strain BRE1, active compounds read low 1.01 | locus YDL101C, strain DUN1, active compounds read low 1.02 | locus YDL134C, strain PPH21, active compounds read low 1.01 | locus YDL185W, strain tfp1, active compounds read low 1.01 | locus YDL192W, strain arf1, active compounds read low 1.02 | locus YDR001C, strain nth1, active compounds read low 0.977 | locus YDR069C, strain doa4, active compounds read low 1 | locus YDR101C, strain arx1, active compounds read low 1.02 | locus YDR137W, strain rgp1, active compounds read low 0.938 | locus YDR150W, strain NUM1, active compounds read low 1.01 | locus YDR159W, strain sac3, active compounds read low 0.982 | locus YDR162C, strain NBP2, active compounds read low 1.04 | locus YDR195W, strain ref2 0.978 | locus YDR297W, strain sur2, active compounds read low 0.981 | locus YDR318W, strain mcm21, active compounds read low 1.01 | locus YDR334W, strain swr1, active compounds read low 0.958 | locus YDR335W, strain msn5, active compounds read low 0.987 | locus YDR388W, active compounds read low 1.01 | locus YDR392W, strain spt3, active compounds read low 0.947 | locus YDR502C, strain sam2, active compounds read low 1.01 | locus YEL003W, strain gim4, active compounds read low 0.978 | locus YEL037C, strain rad23, active compounds read low 0.982 | locus YEL061C, strain CIN8 (second series), active compounds read low 0.981 | locus YEL061C, strain CIN8, active compounds read low 1 | locus YER015W, strain faa2, active compounds read low 0.989 | locus YER016W, strain bim1, active compounds read low 1 | locus YER110C, active compounds read low 1.02 | locus YER111C, strain swi4, active compounds read low 0.997 | locus YER155C, strain BEM2 (second series), active compounds read low 1.01 | locus YER155C, strain BEM2, active compounds read low 0.992 | locus YER167W, strain BCK2, active compounds read low 1.01 | locus YFR010W, strain ubp6, active compounds read low 0.968 | locus YGL078C, strain dbp3, active compounds read low 0.995 | locus YGL086W, strain mad1, active compounds read low 1.02 | locus YGL167C, strain pmr1, active compounds read low 0.993 | locus YGL173C, strain kem1, active compounds read low 0.975 | locus YGL227W, strain vid30, active compounds read low 0.982 | locus YGL240W, strain doc1, active compounds read low 1 | locus YGL248W, strain PDE1, active compounds read low 1 | locus YGL253W, strain hxk2, active compounds read low 0.987 | locus YGR078C, strain PAC10, active compounds read low 0.99 | locus YGR135W, strain pre9, active compounds read low 1.01 | locus YGR229C, strain SMI1, active compounds read low 0.999 | locus YGR252W, strain gcn5, active compounds read low 0.984 | locus YHR013C, strain ard1, active compounds read low 1 | locus YHR027C, strain rpn1, active compounds read low 1.02 | locus YHR030C, strain SLT2, active compounds read low 1.01 and 1.03 | locus YHR079C, strain IRE1 (second series), active compounds read low 1.01 | locus YHR079C, strain IRE1, active compounds read low 1 | locus YHR094C, strain hxt1, active compounds read low 1.02 | locus YHR129C, strain ARP1, active compounds read low 1.01 | locus YHR142W, strain chs7, active compounds read low 0.928 | locus YHR200W, strain rpn10, active compounds read low 1.02 | locus YIL066C, strain RNR3, active compounds read low 1.02 | locus YIL073C, strain SPO22, active compounds read low 1.07 | locus YIL125W, strain kgd1, active compounds read low 0.995 | locus YIR030C, strain dcg1, active compounds read low 1.01 | locus YJL092W, strain hpr5, active compounds read low 0.97 | locus YJL095W, strain BCK1 (second series), active compounds read low 1 | locus YJL095W, strain BCK1, active compounds read low 1.01 | locus YJL115W, strain asf1, active compounds read low 0.975 | locus YJL129C, strain trk1, active compounds read low 0.971 | locus YJL134W, strain LCB3, active compounds read low 1.01 | locus YJL154C, strain vps35, active compounds read low 0.966 | locus YJL164C, strain tpk1, active compounds read low 1 | locus YJL166W, strain qcr8, active compounds read low 1 | locus YJL168C, strain set2, active compounds read low 1.02 | locus YJL187C, strain SWE1 (second series), active compounds read low 1.01 | locus YJL187C, strain SWE1, active compounds read low 0.988 | locus YJR043C, strain POL32, active compounds read low 0.99 | locus YJR066W, strain TOR1, active compounds read low 0.935
